Data reported in PubChem BioAssay (NCI).
About 83,000 compounds went through this panel and 20% of them were active in at least one assay; those are over-represented in the sample as a whole.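 Growth was measured after 48 h exposure to one concentration of compound in 96-well plates. Values under 10 count as active.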 Unmarked numbers belong to inactive results. The source made the active and inactive calls.

Tested on: HL-60(TB) leukemia
Assay: NCI-60 one-dose screen, 48 h (100 = growth as untreated, 0 = no growth, -100 = all killed)
Settings: 10 µM unless noted

| SMILES | growth |
| --- | --- |
| CCCCCCCCCCCCCCCCNc1ccccc1 | 8.47% (active) |
| COc1ccc2oc(=O)cc(-c3c(C#N)c(N)n4nc(N)c(C#N)c4c3C#N)c2c1 | 96.4% |
| COc1ccc(CCN2C(=O)CCSC2=S)cc1 | 72.3% |
| COC(=O)/C=C1/SC(=Nc2ccc(F)cc2)N(CCc2c[nH]c3ccc(O)cc23)C1=O | -8.07% (active) |
| O=C1/C(=C/c2ccc([N+](=O)[O-])cc2)COc2ccc(O)cc21 | 50.9% |
| CC(=O)/C(C)=N\OC(=O)Nc1ccccc1 | 102% |
| O=C1Nc2cc(-c3ccc(NC(=O)c4ccccc4)cc3)ccc2/C1=C/c1ccc[nH]1 | 99.2% |
| c1ccc(C(=NNc2nc3ccccc3o2)c2ccccn2)nc1 | -11.8% (active) |
| CCCCCCCCCCCCCCCCCCOP(=O)(O)O | 102% |
| O=C1c2ccccc2-c2c1c1c(NCCCO)nc3ccccc3c1n2Cc1ccccc1 | 48.9% |
| C#Cc1ccc(-n2c(/C=C/c3ccc4ccccc4c3)nc3ncccc3c2=O)cc1 | -2.99% (active) |
| CCN(CC)Cc1cc(Nc2ccnc3ccc(OC)cc23)ccc1O | 32.5% |
| COc1ccc(NC(=O)c2sc3nc4c(cc3c2N)C(O)CCC4)cc1 (configuration not stated) | 93.2% |
| CC(C)c1cccc(C#N)c1 | 112% |
| O=C(c1ccccc1)N(C(=S)NCCc1ccc(Cl)cc1)c1ccc(Cl)cc1 | 23% |
| C=C(C)[C@@H]1CC[C@]2(CN)CC[C@]3(C)[C@H](CC[C@@H]4[C@@](C)(CCCN)[C@H](C(=C)C)CC[C@]43C)[C@@H]12 | 53.3% |
| C1=C(c2ccccc2)C(c2ccc(OCCN3CCCCC3)cc2)Oc2ccccc21 (configuration not stated) | 62.7% |
| Cc1cc(N(CCNc2ccnc3cc(Cl)ccc23)Cc2cccs2)nc(Cl)n1 | -72.4% (active) |
| CCn1cc(-c2ccnc(NCCNS(=O)(=O)c3ccc(Br)cc3)c2)c(-c2cccc(OC)c2)n1 | 81.4% |

| SMILES | growth |
| --- | --- |
| CCOc1nc(-c2ccccc2)cc2c(O)c(C(=O)n3nc(C)cc3C)[nH]c(=O)c12 | 103% |
| COc1cccc(-c2nc3sccn3c2-c2ccnc(NCCCNS(=O)(=O)c3cccc(F)c3)c2)c1 | -26.9% (active) |
| CCN1C(=O)N(CC)C2C1NN=c1s/c(=C\c3ccccc3F)c(=O)n12 (configuration not stated) | -48.1% (active) |
| O=C(CN1CCN(c2cc3c(cc2F)c(=O)c(C(=O)O)cn3C2CC2)CC1)Nc1ccc(C(=O)/C=C/c2ccccc2)cc1 | 40.9% |
| NC[C@@H]1O[C@H](O[C@@H]2[C@@H](CO)OC(O[C@@H]3[C@@H](O)[C@H](N)C[C@H](N)[C@H]3OC3O[C@H](CN)[C@@H](O)[C@H](O)[C@H]3N)[C@@H]2O)[C@H](N)[C@@H](O)[C@@H]1O (some centres not stated) | 94.7% |
| N#C/C(=C\c1ccc(-c2cc(C(F)(F)F)ccc2Cl)o1)c1nc(-c2ccco2)cs1 | 89.2% |
| c1ccc(CNc2ccc3nc(CCC4CCCCC4)[nH]c3c2)cc1 | 47% |
| CC(C)(C)n1cc(-c2ccnc(NCCNS(=O)(=O)c3ccc(Br)cc3)c2)c(-c2cccc(O)c2)n1 | -8.19% (active) |
| COc1ccc(C(=O)N2NC(=O)/C(=C/c3cn(-c4ccccc4)nc3-c3ccccc3)N=C2c2ccccc2)cc1 | 103% |
| Oc1c(C(Nc2ccccn2)c2cccc(Oc3ccccc3)c2)ccc2cccnc12 (configuration not stated) | -51.9% (active) |
| O=C(OC[C@@H]1CO1)c1cccc2c(=O)c3ccccc3[nH]c12 | -51.4% (active) |
| O=C1C(c2c[nH]c3ccccc23)=C(c2coc3cc(Br)ccc23)C(=O)N1O | 103% |
| COc1ccccc1-n1c(-c2sc(NC(C)=O)nc2C)n[nH]c1=S | 101% |
| CCCCCCCCCCN1CC2CCCCC2C1 (configuration not stated) | 68.5% |
| CC(O)C(F)(F)C(F)(F)C(F)(F)F (configuration not stated) | 101% |
| O=C(NCCCN1CCC(N2CCCCC2)CC1)C1=Cc2cc(Br)ccc2OC1 | 36.3% |
| COc1ccc(-c2nc(SCC(C)C)nc(Nc3ccc([N+](=O)[O-])cc3)c2C#N)cc1 | 90.5% |
| CCCCCCCCCCCCCCCCC(=O)O.CCCCCCCCCCCCCCCCCC(=O)O.CCCCCCCCCCCCCCCCCC(=O)O.CCCCCCCCCCCCCCCCCC(=O)O.CCCCCCCCCCCCCCCCCC(=O)O.CO[CH-]OC12COC1CC(O)C1(C)C(O)C(OC(C)O)C3=C(C)C(OC(=O)C(O)C([NH-])c4ccccc4)CC(O)(C(OC(=O)c4ccccc4)C21)C3(C)C.[Cu+].[Zn].[Zn].[Zn].[Zn].[Zn] (configuration not stated) | -3.29% (active) |
